# Positions count from the first letter of the chain named.
# Assays:
# Assay in all cases: PBM; 200 nM protein, PBS
# Conditions in all cases: dsDNA, one strand shown
# HOXA7 [1] = molecular target: HOXA7 (Homo sapiens, UniProt P31268 116-202)
# VENTX [2] = molecular target: T1, VENTX (Homo sapiens, UniProt O95231 78-163)
# T1 sequence: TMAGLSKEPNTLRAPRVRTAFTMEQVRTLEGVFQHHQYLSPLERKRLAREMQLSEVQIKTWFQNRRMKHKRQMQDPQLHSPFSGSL
# SIX6 = molecular target: T2, SIX6 (Homo sapiens, UniProt O95475 114-200, L143V)
# T2 sequence: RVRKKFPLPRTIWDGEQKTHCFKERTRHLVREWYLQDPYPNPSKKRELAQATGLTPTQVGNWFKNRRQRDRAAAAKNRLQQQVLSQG
# ALX4 = ALX4 (Homo sapiens, UniProt Q9H161 200-286)
# Sequence of ALX4 (Q9H161 200-286): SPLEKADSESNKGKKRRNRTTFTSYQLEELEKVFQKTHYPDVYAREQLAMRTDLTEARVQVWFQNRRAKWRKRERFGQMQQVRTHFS
# HOXC10 [3] = molecular target: HOXC10 (Homo sapiens, UniProt Q9NYD6 254-340)
# Sequence of HOXC10 (Homo sapiens, UniProt Q9NYD6 254-340) (Q9NYD6 254-340): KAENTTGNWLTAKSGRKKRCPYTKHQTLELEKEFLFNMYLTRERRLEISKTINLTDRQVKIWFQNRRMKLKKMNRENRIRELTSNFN
# HOXA2 [4] = molecular target: HOXA2 (Homo sapiens, UniProt O43364 129-215, R185T)
# Sequence of HOXA2 (Homo sapiens, UniProt O43364 129-215, R185T) (O43364 129-215 R185T): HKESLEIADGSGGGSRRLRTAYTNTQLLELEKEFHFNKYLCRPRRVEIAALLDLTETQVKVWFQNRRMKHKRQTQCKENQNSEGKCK
# HOXA2 [5] = molecular target: HOXA2 (Homo sapiens, UniProt O43364 129-215, R185K)
# Sequence of HOXA2 (Homo sapiens, UniProt O43364 129-215, R185K) (O43364 129-215 R185K): as the sequence (O43364 129-215 R185T) above, with T57K counted along it
# HOXC10 [6] = molecular target: HOXC10 (Homo sapiens, UniProt Q9NYD6 254-340, K271E)
# Sequence of HOXC10 (Homo sapiens, UniProt Q9NYD6 254-340, K271E) (Q9NYD6 254-340 K271E): as the sequence (Q9NYD6 254-340) above, with K18E counted along it
# HOXA2 [7] = molecular target: HOXA2 (Homo sapiens, UniProt O43364 129-215, Y150S)
# Sequence of HOXA2 (Homo sapiens, UniProt O43364 129-215, Y150S) (O43364 129-215 Y150S): as the sequence (O43364 129-215 R185T) above, with Y22S, T57R counted along it
# HOXA7 [8] = molecular target: HOXA7 (Homo sapiens, UniProt P31268 116-202, W177C)
# Sequence of HOXA7 (Homo sapiens, UniProt P31268 116-202, W177C) (P31268 116-202 W177C): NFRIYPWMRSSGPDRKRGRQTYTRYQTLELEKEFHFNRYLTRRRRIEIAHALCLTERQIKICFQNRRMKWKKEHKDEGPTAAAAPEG
# HOXA2 [9] = molecular target: HOXA2 (Homo sapiens, UniProt O43364 129-215)
# Sequence of HOXA2 (Homo sapiens, UniProt O43364 129-215) (O43364 129-215): as the sequence (O43364 129-215 R185T) above, with T57R counted along it
# HOXB6 [10] = molecular target: HOXB6 (Homo sapiens, UniProt P17509 132-218, K202E)
# Sequence of HOXB6 (Homo sapiens, UniProt P17509 132-218, K202E) (P17509 132-218 K202E): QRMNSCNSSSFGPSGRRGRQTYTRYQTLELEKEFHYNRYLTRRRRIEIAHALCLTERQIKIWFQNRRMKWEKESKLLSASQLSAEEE
# HOXB6 [11] = molecular target: HOXB6 (Homo sapiens, UniProt P17509 132-218)
# Sequence of HOXB6 (Homo sapiens, UniProt P17509 132-218) (P17509 132-218): as the sequence (P17509 132-218 K202E) above, with E71K counted along it
# HOXC9 [12] = molecular target: HOXC9 (Homo sapiens, UniProt P31274 178-260, K195R)
# Sequence of HOXC9 (Homo sapiens, UniProt P31274 178-260, K195R) (P31274 178-260 K195R): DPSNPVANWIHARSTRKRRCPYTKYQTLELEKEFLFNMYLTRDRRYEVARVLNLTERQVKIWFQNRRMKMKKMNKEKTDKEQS
# HOXC9 [13] = molecular target: HOXC9 (Homo sapiens, UniProt P31274 178-260)
# Sequence of HOXC9 (Homo sapiens, UniProt P31274 178-260) (P31274 178-260): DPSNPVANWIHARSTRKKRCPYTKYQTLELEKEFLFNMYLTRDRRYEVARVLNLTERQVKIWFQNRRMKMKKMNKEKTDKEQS
# HOXC9 [14] = molecular target: HOXC9 (Homo sapiens, UniProt P31274 178-260, R193K)
# Sequence of HOXC9 (Homo sapiens, UniProt P31274 178-260, R193K) (P31274 178-260 R193K): as the sequence (P31274 178-260) above, with R16K counted along it
# HOXC9 [15] = molecular target: HOXC9 (Homo sapiens, UniProt P31274 178-260, R222W)
# Sequence of HOXC9 (Homo sapiens, UniProt P31274 178-260, R222W) (P31274 178-260 R222W): as the sequence (P31274 178-260) above, with R45W counted along it
# VENTX [16] = molecular target: T3, VENTX (Homo sapiens, UniProt O95231 78-163, Y115F)
# T3 sequence: T1 sequence with Y38F
# NKX3-2 [17] = molecular target: NKX3-2 (Homo sapiens, UniProt P78367 192-278, P234S)
# Sequence of NKX3-2 (Homo sapiens, UniProt P78367 192-278, P234S) (P78367 192-278 P234S): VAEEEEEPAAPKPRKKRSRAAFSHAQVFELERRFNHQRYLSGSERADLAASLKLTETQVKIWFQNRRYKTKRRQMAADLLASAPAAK
# NKX3-2 [18] = molecular target: NKX3-2 (Homo sapiens, UniProt P78367 192-278)
# Sequence of NKX3-2 (Homo sapiens, UniProt P78367 192-278) (P78367 192-278): as the sequence (P78367 192-278 P234S) above, with S43P counted along it
# HOXD13 [19] = molecular target: HOXD13 (Homo sapiens, UniProt P35453 263-343, T313R)
# Sequence of HOXD13 (Homo sapiens, UniProt P35453 263-343, T313R) (P35453 263-343 T313R): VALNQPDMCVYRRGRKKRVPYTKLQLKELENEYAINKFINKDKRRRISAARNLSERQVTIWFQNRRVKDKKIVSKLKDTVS
# HOXD13 [20] = molecular target: HOXD13 (Homo sapiens, UniProt P35453 263-343)
# Sequence of HOXD13 (Homo sapiens, UniProt P35453 263-343) (P35453 263-343): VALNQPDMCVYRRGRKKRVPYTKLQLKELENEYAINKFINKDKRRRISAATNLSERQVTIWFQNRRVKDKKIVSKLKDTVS
# HOXD13 [21] = molecular target: HOXD13 (Homo sapiens, UniProt P35453 263-343, T313A)
# Sequence of HOXD13 (Homo sapiens, UniProt P35453 263-343, T313A) (P35453 263-343 T313A): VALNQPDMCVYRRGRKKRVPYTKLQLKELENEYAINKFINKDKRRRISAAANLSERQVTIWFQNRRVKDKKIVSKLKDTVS
# Sequence of HOXA7 (Homo sapiens, UniProt P31268 116-202) (P31268 116-202): as the sequence (P31268 116-202 W177C) above, with C62W counted along it
sequence,measurement,setting,value
ATTTAGAC,binding signal,HOXA7 [1],"9.49 upbm affinity estimate (log intensity, higher = more binding, comparable within an allelic series)"
ACCGATCT,binding signal,VENTX [2],"9.79 upbm affinity estimate (log intensity, higher = more binding, comparable within an allelic series)"
GGATATAA,binding signal,SIX6,"10.5 upbm affinity estimate (log intensity, higher = more binding, comparable within an allelic series)"
AATAACCG,binding signal,VENTX [2],"10.1 upbm affinity estimate (log intensity, higher = more binding, comparable within an allelic series)"
CACGTTTA,binding signal,VENTX [2],"10.1 upbm affinity estimate (log intensity, higher = more binding, comparable within an allelic series)"
CTAACGCA,binding signal,VENTX [2],"9.98 upbm affinity estimate (log intensity, higher = more binding, comparable within an allelic series)"
same,binding signal,ALX4,"9.64 upbm affinity estimate (log intensity, higher = more binding, comparable within an allelic series)"
TATGAATA,binding signal,VENTX [2],"10.3 upbm affinity estimate (log intensity, higher = more binding, comparable within an allelic series)"
CACCGGTC,binding signal,HOXA7 [1],"8.56 upbm affinity estimate (log intensity, higher = more binding, comparable within an allelic series)"
same,binding signal,HOXC10 [3],"10 upbm affinity estimate (log intensity, higher = more binding, comparable within an allelic series)"
same,binding signal,HOXA2 [4],"7.38 upbm affinity estimate (log intensity, higher = more binding, comparable within an allelic series)"
same,binding signal,HOXA2 [5],"10.4 upbm affinity estimate (log intensity, higher = more binding, comparable within an allelic series)"
same,binding signal,HOXC10 [6],"9.92 upbm affinity estimate (log intensity, higher = more binding, comparable within an allelic series)"
same,binding signal,HOXA2 [7],"10.3 upbm affinity estimate (log intensity, higher = more binding, comparable within an allelic series)"
same,binding signal,HOXA7 [8],"8.34 upbm affinity estimate (log intensity, higher = more binding, comparable within an allelic series)"
same,binding signal,HOXA2 [9],"7.28 upbm affinity estimate (log intensity, higher = more binding, comparable within an allelic series)"
ATTTAGTC,binding signal,VENTX [2],"10.2 upbm affinity estimate (log intensity, higher = more binding, comparable within an allelic series)"
ATCACCAT,binding signal,VENTX [2],"10.3 upbm affinity estimate (log intensity, higher = more binding, comparable within an allelic series)"
GAGTCCGC,binding signal,HOXA7 [1],"8.56 upbm affinity estimate (log intensity, higher = more binding, comparable within an allelic series)"
same,binding signal,HOXC10 [3],"10.1 upbm affinity estimate (log intensity, higher = more binding, comparable within an allelic series)"
same,binding signal,HOXB6 [10],"9.05 upbm affinity estimate (log intensity, higher = more binding, comparable within an allelic series)"
same,binding signal,HOXC10 [6],"10.1 upbm affinity estimate (log intensity, higher = more binding, comparable within an allelic series)"
same,binding signal,HOXA7 [8],"8.39 upbm affinity estimate (log intensity, higher = more binding, comparable within an allelic series)"
same,binding signal,HOXB6 [11],"8.98 upbm affinity estimate (log intensity, higher = more binding, comparable within an allelic series)"
CCTAGACG,binding signal,HOXC9 [12],"9.79 upbm affinity estimate (log intensity, higher = more binding, comparable within an allelic series)"
same,binding signal,HOXC9 [13],"9.86 upbm affinity estimate (log intensity, higher = more binding, comparable within an allelic series)"
same,binding signal,HOXC9 [14],"9.81 upbm affinity estimate (log intensity, higher = more binding, comparable within an allelic series)"
same,binding signal,HOXC9 [15],"9.82 upbm affinity estimate (log intensity, higher = more binding, comparable within an allelic series)"
GATGATCA,binding signal,VENTX [2],"9.89 upbm affinity estimate (log intensity, higher = more binding, comparable within an allelic series)"
same,binding signal,VENTX [16],"9.51 upbm affinity estimate (log intensity, higher = more binding, comparable within an allelic series)"
ATAATAAC,binding signal,HOXC9 [12],"12 upbm affinity estimate (log intensity, higher = more binding, comparable within an allelic series)"
same,binding signal,HOXC9 [13],"12 upbm affinity estimate (log intensity, higher = more binding, comparable within an allelic series)"
same,binding signal,HOXC9 [14],"12 upbm affinity estimate (log intensity, higher = more binding, comparable within an allelic series)"
same,binding signal,HOXC9 [15],"10.7 upbm affinity estimate (log intensity, higher = more binding, comparable within an allelic series)"
TCCTTCGA,binding signal,HOXC9 [12],"9.75 upbm affinity estimate (log intensity, higher = more binding, comparable within an allelic series)"
same,binding signal,HOXC9 [13],"9.66 upbm affinity estimate (log intensity, higher = more binding, comparable within an allelic series)"
same,binding signal,HOXC9 [14],"9.72 upbm affinity estimate (log intensity, higher = more binding, comparable within an allelic series)"
same,binding signal,HOXC9 [15],"9.84 upbm affinity estimate (log intensity, higher = more binding, comparable within an allelic series)"
CGTGATCA,binding signal,VENTX [2],"9.86 upbm affinity estimate (log intensity, higher = more binding, comparable within an allelic series)"
same,binding signal,VENTX [16],"9.57 upbm affinity estimate (log intensity, higher = more binding, comparable within an allelic series)"
AGGCTCCC,binding signal,HOXC9 [12],"9.39 upbm affinity estimate (log intensity, higher = more binding, comparable within an allelic series)"
same,binding signal,HOXC9 [13],"9.56 upbm affinity estimate (log intensity, higher = more binding, comparable within an allelic series)"
same,binding signal,HOXC9 [14],"9.51 upbm affinity estimate (log intensity, higher = more binding, comparable within an allelic series)"
same,binding signal,HOXC9 [15],"9.47 upbm affinity estimate (log intensity, higher = more binding, comparable within an allelic series)"
AACCAAAT,binding signal,VENTX [2],"10 upbm affinity estimate (log intensity, higher = more binding, comparable within an allelic series)"
same,binding signal,HOXA2 [4],"9.12 upbm affinity estimate (log intensity, higher = more binding, comparable within an allelic series)"
same,binding signal,HOXA2 [9],"9.13 upbm affinity estimate (log intensity, higher = more binding, comparable within an allelic series)"
CCGGTACC,binding signal,HOXC9 [12],"9.7 upbm affinity estimate (log intensity, higher = more binding, comparable within an allelic series)"
same,binding signal,HOXC9 [13],"9.7 upbm affinity estimate (log intensity, higher = more binding, comparable within an allelic series)"
same,binding signal,HOXC9 [14],"9.72 upbm affinity estimate (log intensity, higher = more binding, comparable within an allelic series)"
same,binding signal,HOXC9 [15],"9.71 upbm affinity estimate (log intensity, higher = more binding, comparable within an allelic series)"
same,binding signal,NKX3-2 [17],"10.5 upbm affinity estimate (log intensity, higher = more binding, comparable within an allelic series)"
same,binding signal,NKX3-2 [18],"10.6 upbm affinity estimate (log intensity, higher = more binding, comparable within an allelic series)"
ACCGCTTA,binding signal,VENTX [2],"10.8 upbm affinity estimate (log intensity, higher = more binding, comparable within an allelic series)"
GATTGAGC,binding signal,VENTX [2],"9.7 upbm affinity estimate (log intensity, higher = more binding, comparable within an allelic series)"
CTCACCAG,binding signal,HOXC9 [12],"9.79 upbm affinity estimate (log intensity, higher = more binding, comparable within an allelic series)"
same,binding signal,HOXC9 [13],"9.75 upbm affinity estimate (log intensity, higher = more binding, comparable within an allelic series)"
same,binding signal,HOXC9 [14],"9.75 upbm affinity estimate (log intensity, higher = more binding, comparable within an allelic series)"
same,binding signal,HOXC9 [15],"9.9 upbm affinity estimate (log intensity, higher = more binding, comparable within an allelic series)"
CATCATCA,binding signal,VENTX [2],"10.4 upbm affinity estimate (log intensity, higher = more binding, comparable within an allelic series)"
GGGCACGA,binding signal,HOXC9 [12],"9.75 upbm affinity estimate (log intensity, higher = more binding, comparable within an allelic series)"
same,binding signal,HOXC9 [13],"9.85 upbm affinity estimate (log intensity, higher = more binding, comparable within an allelic series)"
same,binding signal,HOXC9 [14],"9.76 upbm affinity estimate (log intensity, higher = more binding, comparable within an allelic series)"
same,binding signal,HOXC9 [15],"9.89 upbm affinity estimate (log intensity, higher = more binding, comparable within an allelic series)"
TTATGCAA,binding signal,VENTX [2],"9.95 upbm affinity estimate (log intensity, higher = more binding, comparable within an allelic series)"
ACGCCATA,binding signal,HOXC9 [12],"11 upbm affinity estimate (log intensity, higher = more binding, comparable within an allelic series)"
same,binding signal,HOXC9 [13],"10.9 upbm affinity estimate (log intensity, higher = more binding, comparable within an allelic series)"
same,binding signal,HOXC9 [14],"11 upbm affinity estimate (log intensity, higher = more binding, comparable within an allelic series)"
same,binding signal,HOXC9 [15],"10.2 upbm affinity estimate (log intensity, higher = more binding, comparable within an allelic series)"
CCTCCAGG,binding signal,HOXC9 [12],"9.43 upbm affinity estimate (log intensity, higher = more binding, comparable within an allelic series)"
same,binding signal,HOXC9 [13],"9.47 upbm affinity estimate (log intensity, higher = more binding, comparable within an allelic series)"
same,binding signal,HOXC9 [14],"9.34 upbm affinity estimate (log intensity, higher = more binding, comparable within an allelic series)"
same,binding signal,HOXC9 [15],"9.67 upbm affinity estimate (log intensity, higher = more binding, comparable within an allelic series)"
CGCGTTTA,binding signal,VENTX [2],"10.2 upbm affinity estimate (log intensity, higher = more binding, comparable within an allelic series)"
AATGGGGA,binding signal,VENTX [2],"10.3 upbm affinity estimate (log intensity, higher = more binding, comparable within an allelic series)"
CCGTTATA,binding signal,HOXC9 [12],"11.3 upbm affinity estimate (log intensity, higher = more binding, comparable within an allelic series)"
same,binding signal,HOXC9 [13],"11.3 upbm affinity estimate (log intensity, higher = more binding, comparable within an allelic series)"
same,binding signal,HOXC9 [14],"11.2 upbm affinity estimate (log intensity, higher = more binding, comparable within an allelic series)"
same,binding signal,HOXC9 [15],"10.3 upbm affinity estimate (log intensity, higher = more binding, comparable within an allelic series)"
AAAATGCT,binding signal,VENTX [2],"9.84 upbm affinity estimate (log intensity, higher = more binding, comparable within an allelic series)"
ACTAAGCG,binding signal,VENTX [2],"10.2 upbm affinity estimate (log intensity, higher = more binding, comparable within an allelic series)"
GGTGATAA,binding signal,VENTX [2],"10.3 upbm affinity estimate (log intensity, higher = more binding, comparable within an allelic series)"
AATTGGAC,binding signal,VENTX [2],"10.1 upbm affinity estimate (log intensity, higher = more binding, comparable within an allelic series)"
same,binding signal,VENTX [16],"9.62 upbm affinity estimate (log intensity, higher = more binding, comparable within an allelic series)"
TATAAAAA,binding signal,HOXA7 [1],"9.87 upbm affinity estimate (log intensity, higher = more binding, comparable within an allelic series)"
same,binding signal,HOXD13 [19],"10.9 upbm affinity estimate (log intensity, higher = more binding, comparable within an allelic series)"
same,binding signal,HOXD13 [20],"11.8 upbm affinity estimate (log intensity, higher = more binding, comparable within an allelic series)"
same,binding signal,HOXD13 [21],"11.6 upbm affinity estimate (log intensity, higher = more binding, comparable within an allelic series)"
same,binding signal,HOXC9 [15],"11.1 upbm affinity estimate (log intensity, higher = more binding, comparable within an allelic series)"
same,binding signal,HOXA7 [8],"8.84 upbm affinity estimate (log intensity, higher = more binding, comparable within an allelic series)"
GACGCTGC,binding signal,HOXA7 [1],"8.24 upbm affinity estimate (log intensity, higher = more binding, comparable within an allelic series)"
same,binding signal,HOXA2 [4],"6.99 upbm affinity estimate (log intensity, higher = more binding, comparable within an allelic series)"
same,binding signal,HOXA2 [5],"10.4 upbm affinity estimate (log intensity, higher = more binding, comparable within an allelic series)"
same,binding signal,HOXA2 [7],"10.4 upbm affinity estimate (log intensity, higher = more binding, comparable within an allelic series)"
same,binding signal,HOXA7 [8],"8.35 upbm affinity estimate (log intensity, higher = more binding, comparable within an allelic series)"
same,binding signal,HOXA2 [9],"7.11 upbm affinity estimate (log intensity, higher = more binding, comparable within an allelic series)"
